Bioassay records deposited in PubChem by National Center for Advancing Translational Sciences (NCATS).
IMPase cell inh – qHTS Assay for Identifying the Cell-Membrane Permeable IMPase Inhibitors; 120,000 tested, under 10 active; CHO-M1 cells, IP1 accumulation, HTRF TR-FRET ratio; inhibition (IP1 accumulation), % at 46.1 µM; AID 901, 2007; active means well fitted curve in the direction sought with a large enough effect in the signal ratio, not every such curve was filed as active; inconclusive means small, poorly fitted or top-dose-only effect, or a change in a side signal; inactive means no such curve, though single readings can be large or run the other way; the % refers to the signal ratio;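 further: cells stimulated with carbachol in lithium chloride buffer; plate controls were DMSO basal wells for no effect and reference inhibitor wells for full effect; higher means more IMPase inhibition seen as more IP1 and lower FRET ratio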
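In this qHTS, compounds (final up to 46 uM) act on CHO-M1 cells that are then activated through the M1 receptor with carbachol, in pH 7.4 buffer containing 50 mM LiCl, for 30 min. IP1 accumulation is quantified by the IP-One immunoassay.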
HPGD block – qHTS Assay for Inhibitors of HPGD (15-Hydroxyprostaglandin Dehydrogenase). actives 4.3% (n = 150,000). purified HPGD, NADH fluorescence kinetic, PGE2 substrate. 15-hydroxyprostaglandin dehydrogenase [NAD(+)] (Homo sapiens), P15428. Potency, µM, inactives show at the top dose activity change, negative = inhibition, hits mostly inhibitors; further: potency means the concentration at half of the fitted maximal effect
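20 nM HPGD preincubated 15 min at room temperature with compound in 50 mM Tris-HCl pH 8, 0.01% Tween 20. Started with 1 mM NAD+ and 30 uM prostaglandin E2; NADH fluorescence (360/450 nm) read 5 times over 30-s intervals, last minus first.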
IMPase Li inh – qHTS Assay for Identifying the Cell-Membrane Permeable IMPase Inhibitors: Potentiation with Lithium; CHO-M1 cells, IP1 TR-FRET (IP-One), carbachol + lithium; Potency, µM (titrated, usually from 59.4 µM), for the others: top-dose activity, negative = IMPase inhibition, most hits filed as inhibitors; actives 0.35% (n = 210,000); AID 1457, 2008; active means well fitted inhibition curve with a large enough effect; inconclusive means small, poorly fitted or top-dose-only effect; inactive means no such curve, though single readings can be large or run the other way;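 further: IP1 builds up when IMPase is blocked and the TR-FRET signal falls; potency means the concentration at half of the fitted maximal effect; plate controls were basal vehicle for no effect and high inhibitor control for full effect; nearly all actives have a fitted effect of over 50% in size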
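IP1 accumulation measured by competitive TR-FRET in lysed CHO-M1 cells after 30 min compound exposure at 37C, with a small lithium addition to potentiate weak responses. Hill-equation AC50 from ratio and donor-channel data.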
PNC assembly inh – High Content Assay for Compounds that inhibit the Assembly of the Perinucleolar Compartment; activity change (PNC), negative = inhibition, % at 10 µM; AID 2417, 2010; actives 3.1% (n = 140,000); PC3M PTB-GFP, PNC prevalence imaging, 16 h; hits give low values;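 active means readout at or below -70, meaning at least 70% loss of cells showing the perinucleolar compartment, a nuclear body marking cancer cells; inconclusive means readout between -30 and a set limit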;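 further: plate controls were DMSO wells for no effect and camptothecin positive control wells for full effect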
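PC3M cells stably expressing PTB-GFP, 750–1000 cells/well, treated 16 h at 37 °C with compound (23 nl of library stock), in duplicate. After paraformaldehyde fixation and Hoechst stain, imaged at 20x; PNC prevalence scored by image analysis.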
ALDH1A1 inh – qHTS Assay for Inhibitors of Aldehyde Dehydrogenase 1 (ALDH1A1) | Potency, µM (series often up to 75.3 µM), for the others: top-dose activity, negative = inhibition, hits mostly inhibitors | Purified ALDH1A1, NADH fluorescence, propionaldehyde substrate | actives 7.3% (n = 220,000) | AID 1030, 2008 | Aldehyde dehydrogenase 1A1 (Homo sapiens), P00352;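 further: potency means the concentration at half of the fitted maximal effect; plate controls were no enzyme wells and a reference inhibitor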
Target sequence (P00352 whole entry, looked up): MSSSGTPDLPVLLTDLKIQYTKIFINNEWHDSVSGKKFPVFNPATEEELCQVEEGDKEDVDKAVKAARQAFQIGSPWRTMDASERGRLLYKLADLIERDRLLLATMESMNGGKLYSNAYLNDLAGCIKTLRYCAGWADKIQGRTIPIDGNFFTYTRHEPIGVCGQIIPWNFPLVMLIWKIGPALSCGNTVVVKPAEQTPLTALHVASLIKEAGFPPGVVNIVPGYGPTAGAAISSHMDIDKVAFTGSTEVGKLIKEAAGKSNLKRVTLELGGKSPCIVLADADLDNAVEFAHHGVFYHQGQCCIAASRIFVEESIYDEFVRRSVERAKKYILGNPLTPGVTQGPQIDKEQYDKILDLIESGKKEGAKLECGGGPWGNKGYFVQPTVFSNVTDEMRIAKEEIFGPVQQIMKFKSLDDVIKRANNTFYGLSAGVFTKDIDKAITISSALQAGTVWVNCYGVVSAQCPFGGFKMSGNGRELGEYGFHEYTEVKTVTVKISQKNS
Starred values were filed as active, the others as inactive; ? = inconclusive; nt = no result shown; [ ] = remark or other dose. Most compounds without a hit are left out; they make up all but 11% or so of the library. Unless noted, the call rests on the fitted dose curve; in most records, active means well fitted inhibition curve with a large enough effect (not every such curve was filed as active); inconclusive means small, poorly fitted or top-dose-only effect, or another doubt; inactive means no such curve, though single readings can be large or run the other way. Unless noted, on the % scale 0 is the no-effect control and ±100 the full control effect.

SMILES | IMPase cell inh | HPGD block | IMPase Li inh | PNC assembly inh | ALDH1A1 inh
CCCCc1ccc(-c2csc(/C(C#N)=C/c3ccc(C)o3)n2)cc1 | -2 | -8% | 7%[38.3 µM] | 31 | 1%
CCCCNC(=S)NCCN1CCCCC1 | 5 | -9% | 5% | 8 | ?
C=CCn1c(N)c(C(=O)NCC2CCCO2)sc1=S (stereo not given) | -8 | -7% | 23%[38.3 µM] | -25 | 4%
COc1ccc2cc(CN(CC3COCCO3)S(=O)(=O)c3c(C)cc(C)cc3C)c(=O)[nH]c2c1 (stereo not given) | 4 | -24% | -16%[38.3 µM] | ? | -3%
CCOC(=O)c1c(C)[nH]c(C)c1C(=O)CSc1nc2ccccc2c(=O)n1-c1ccc(F)cc1 | nt | nt | 10% | nt | -11%
O=C(CSc1nc(-c2ccccc2)nc2c1CCCC2)c1ccc(F)cc1 | 5 | nt | nt | nt | nt
CC(C)N(C(=O)CSc1nnc(Cn2nnc3ccccc32)n1C)C(C)C | 4 | 1% | 24%[38.3 µM] | -27 | 4%
O=C(NNc1ccccc1[N+](=O)[O-])NC1CCCCC1 | nt | nt | 5% | nt | 25µM*
O=C(COC(=O)c1ccc(O)cc1)Nc1ccc(Cl)cc1 | nt | nt | 28% | nt | 8.9µM*
CC(=O)c1sc(NC(=O)COc2ccc(Cl)cc2Cl)nc1C | nt | nt | 10µM* | nt | 11µM*
Cc1ccc(NC(=O)CNc2ccc(N3CCOCC3)cc2)cc1S(=O)(=O)N(C)C | nt | nt | 8% | nt | 10µM*
COc1ccc(-c2cc(=O)oc3cc(OCC(C)=O)ccc23)cc1 | nt | 32µM* | -1% | 5 | ?
COC(=O)c1cc(C(=O)Nc2ccc(S(=O)(=O)NC(C)(C)C)cc2)cc([N+](=O)[O-])c1 | nt | 18µM* | 4% | ? | 14µM*
COc1ccc(CC(=O)NC2CC(C)(C)NC(C)(C)C2)cc1 | 4 | -9% | -3% | 20 | -2%
CC(NC(=O)COc1ccccc1F)C1CC2CCC1C2 (stereo not given) | nt | nt | 3% | nt | -10%
CCC(=O)Nc1sc2c(c1C#N)CC(C)(CC)OC2 (stereo not given) | 0 | 40µM* | -16%[38.3 µM] | 24 | -7%
COc1ccc(/C=C2/SC(=S)N(n3c(C)ccc3C)C2=O)cc1 | -5 | -26% | 31%[38.3 µM] | 2 | 6.3µM*
COC(=O)C[C@@H]1O[C@H]1[C@H](C)[C@@H](OC)C(C)C | nt | nt | nt | nt | -14%[13.5 µM]
Cc1cccc(N2CCN(c3nc4ccccc4c4nnc(C)n34)CC2)c1C | 3 | nt | nt | nt | nt
O=C(O)CN1C(=O)SC(Nc2ccccc2)C1=O (stereo not given) | nt | 1% | -6% | 7 | -9%
O=C(NCCN1CCOCC1)c1ccc(=O)oc1 | -8 | -24% | -5%[38.3 µM] | -127* | -5%
C=Cc1cccc(C)c1 | nt | 1% | -7% | nt | 6%
Nc1ccc(Nc2nc(-c3ccncc3)cs2)cc1 | ? | -8% | 41%[38.3 µM] | -29 | 22µM*
Cc1ccccc1NC(=O)CSc1nnnn1C | ? | -13% | -4%[38.3 µM] | 18 | 11%
CCc1ccc(C2CC(=O)N3CN(c4ccccc4)CSC3=C2C#N)cc1 (stereo not given) | -3 | 7.9µM* | -4%[38.3 µM] | 32 | 10µM*
CCOc1ccc(C2NC(=O)c3n[nH]c(C)c32)cc1 (stereo not given) | 5 | -5% | 17%[38.3 µM] | ? | 11%
COc1ccc(O[C@H]2C=C[C@@H](c3ccccc3)O[C@H]2COC(=O)CC/C(C)=N\O[C@@H](C)c2cn([C@H]3COC[C@H]3O)nn2)cc1 | nt | nt | nt | nt | -3%[13.5 µM]
CCc1ccccc1-n1c(SCC(=O)NC)nnc1-c1cccnc1 | 9 | nt | nt | -122* | 8%
